Results taken from PubChem BioAssay AID1159580 (chemical genetic matrix, 2015).
Screen size: about 5,500 compounds; about 2,000 (36%) were called active. About 18% were inconclusive and are not listed. Cut-off read from the data, not from the text of the source: active = normalized growth mostly below about 0.91 (no sharp cut-off); inconclusive = no clear call, values can overlap the other calls; inactive = mostly above about 0.92. Some of the results follow.

Test: chemical genetic growth profiling, strain panel (AID 1159580);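 note: tested at 20 µM; growth read once vehicle control cultures reached saturation at 30 °C; 1 = growth at the plate median or of vehicle wells; lower values mean less growth of the strain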
Settings: growth OD
[1] = S. cerevisiae deletion strains, locus YDL101C, strain DUN1, hits give low values
[2] = S. cerevisiae deletion strains, locus YHR030C, strain SLT2, hits give low values
[3] = S. cerevisiae deletion strains, locus YAL013W, strain DEP1, hits give low values
[4] = S. cerevisiae deletion strains, locus YBR229C, strain ROT2, hits give low values
[5] = S. cerevisiae deletion strains, locus YDR150W, strain NUM1, hits give low values
[6] = S. cerevisiae deletion strains, locus YEL061C, strain CIN8, hits give low values
[7] = S. cerevisiae deletion strains, locus YGR078C, strain PAC10, hits give low values
[8] = S. cerevisiae deletion strains, locus YHR087W, strain rtc3, hits give low values
[9] = S. cerevisiae deletion strains, locus YJL187C, strain SWE1, hits give low values
[10] = S. cerevisiae deletion strains, locus YJR043C, strain POL32, hits give low values
[11] = S. cerevisiae deletion strains, locus YJR075W, strain HOC1, hits give low values
[12] = S. cerevisiae deletion strains, locus YLR039C, strain RIC1, hits give low values
[13] = S. cerevisiae deletion strains, locus YLR058C, strain SHM2 (second series), hits give low values
[14] = S. cerevisiae deletion strains, locus YLR085C, strain ARP6, hits give low values
[15] = S. cerevisiae deletion strains, locus YLR262C, strain YPT6, hits give low values
[16] = S. cerevisiae deletion strains, locus YML094W, strain GIM5, hits give low values
[17] = S. cerevisiae deletion strains, locus YMR219W, strain ESC1, hits give low values
[18] = S. cerevisiae deletion strains, locus YMR263W, strain SAP30, hits give low values
[19] = S. cerevisiae deletion strains, locus YNL153C, strain GIM3, hits give low values
[20] = S. cerevisiae deletion strains, locus YNL298W, strain CLA4 (second series), hits give low values
[21] = S. cerevisiae deletion strains, locus YNL322C, strain KRE1, hits give low values
[22] = S. cerevisiae deletion strains, locus YNR030W, strain Alg12, hits give low values
[23] = S. cerevisiae deletion strains, locus YOL006C, strain TOP1, hits give low values
[24] = S. cerevisiae deletion strains, locus YPL055C, strain LGE1, hits give low values
[25] = S. cerevisiae deletion strains, locus YPL241C, strain CIN2, hits give low values
[26] = S. cerevisiae deletion strains, locus YPR135W, strain CTF4, hits give low values

Measured: normalized growth

FC(F)(F)c1cccc(NNC(=S)Nc2ccccc2)c1
active: [2] 0.754 | S. cerevisiae deletion strains, locus YLR113W, strain HOG1, hits give low values 0.764 | S. cerevisiae deletion strains, locus YPL256C, strain CLN2, hits give low values 0.848
inactive: S. cerevisiae deletion strains, locus YAR019C, strain CDC15, hits give low values 0.996 | S. cerevisiae deletion strains, locus YBL105C, strain PKC1, hits give low values 1 | S. cerevisiae deletion strains, locus YBR135W, strain CKS1, hits give low values 1 | S. cerevisiae deletion strains, locus YBR136W, strain MEC1, hits give low values 0.999 | S. cerevisiae deletion strains, locus YBR160W, strain CDC28, hits give low values 0.997 | S. cerevisiae deletion strains, locus YDL017W, strain CDC7, hits give low values 0.998 | S. cerevisiae deletion strains, locus YDL028C, strain MPS1, hits give low values 1 | [1] 0.994 | S. cerevisiae deletion strains, locus YDL108W, strain KIN28, hits give low values 1.01 | S. cerevisiae deletion strains, locus YDL132W, strain cdc53, hits give low values 0.99 | S. cerevisiae deletion strains, locus YDL214C, strain PRR2, hits give low values 0.951 | S. cerevisiae deletion strains, locus YDR052C, strain DBF4, hits give low values 0.998 | S. cerevisiae deletion strains, locus YDR054C, strain cdc34, hits give low values 0.989 | S. cerevisiae deletion strains, locus YDR226W, strain ADK1, hits give low values 0.999 | S. cerevisiae deletion strains, locus YDR477W, strain SNF1, hits give low values 0.882 | S. cerevisiae deletion strains, locus YER123W, strain YCK3, hits give low values 0.912 | S. cerevisiae deletion strains, locus YER133W, strain GLC7, hits give low values 0.975 | S. cerevisiae deletion strains, locus YFL009W, strain cdc4, hits give low values 1 | S. cerevisiae deletion strains, locus YFL029C, strain CAK1, hits give low values 1 | S. cerevisiae deletion strains, locus YFR003C, strain YPI1, hits give low values 1.01 | S. cerevisiae deletion strains, locus YFR019W, strain FAB1, hits give low values 0.974 | S. cerevisiae deletion strains, locus YFR028C, strain CDC14, hits give low values 1 | S. cerevisiae deletion strains, locus YGR040W, strain KSS1, hits give low values 0.897 | S. cerevisiae deletion strains, locus YGR052W, strain FMP48, hits give low values 0.957 | S. cerevisiae deletion strains, locus YGR092W, strain DBF2, hits give low values 0.807 | S. cerevisiae deletion strains, locus YHR079C, strain IRE1, hits give low values 0.848 | S. cerevisiae deletion strains, locus YHR082C, strain KSP1, hits give low values 0.876 | S. cerevisiae deletion strains, locus YHR205W, strain SCH9, hits give low values 0.877 | S. cerevisiae deletion strains, locus YIL147C, strain SLN1, hits give low values 0.998 | S. cerevisiae deletion strains, locus YJL095W, strain BCK1, hits give low values 0.856 | S. cerevisiae deletion strains, locus YJL128C, strain PBS2, hits give low values 0.986 | S. cerevisiae deletion strains, locus YJL157C, strain FAR1, hits give low values 0.945 | S. cerevisiae deletion strains, locus YJR016C, strain ILV3, hits give low values 0.996 | S. cerevisiae deletion strains, locus YJR066W, strain TOR1 (second series), hits give low values 0.812 | S. cerevisiae deletion strains, locus YJR066W, strain TOR1, hits give low values 0.861 | S. cerevisiae deletion strains, locus YKL048C, strain ELM1, hits give low values 0.948 | S. cerevisiae deletion strains, locus YKL067W, strain YNK1, hits give low values 0.937 | S. cerevisiae deletion strains, locus YKL101W, strain HSL1, hits give low values 0.907 | S. cerevisiae deletion strains, locus YKL193C, strain SDS22, hits give low values 1 | S. cerevisiae deletion strains, locus YKL203C, strain TOR2, hits give low values 0.968 | S. cerevisiae deletion strains, locus YLR133W, strain CKI1, hits give low values 0.946 | S. cerevisiae deletion strains, locus YLR403W, strain SFP1, hits give low values 0.929 | S. cerevisiae deletion strains, locus YML070W, strain DAK1, hits give low values 0.947 | S. cerevisiae deletion strains, locus YMR001C, strain CDC5, hits give low values 1.01 | S. cerevisiae deletion strains, locus YMR205C, strain PFK2 (second series), hits give low values 0.971 | S. cerevisiae deletion strains, locus YMR277W, strain FCP1, hits give low values 0.994 | S. cerevisiae deletion strains, locus YNL006W, strain LST8, hits give low values 1 | S. cerevisiae deletion strains, locus YNL020C, strain ARK1, hits give low values 0.925 | S. cerevisiae deletion strains, locus YNL161W, strain CBK1, hits give low values 0.997 | S. cerevisiae deletion strains, locus YNL183C, strain NPR1, hits give low values 0.874 | S. cerevisiae deletion strains, locus YNL207W, strain RIO2, hits give low values 0.998 | S. cerevisiae deletion strains, locus YNL222W, strain SSU72, hits give low values 0.999 | S. cerevisiae deletion strains, locus YNL307C, strain MCK1 (second series), hits give low values 0.825 | S. cerevisiae deletion strains, locus YOL078W, strain AVO1, hits give low values 0.995 | S. cerevisiae deletion strains, locus YOL136C, strain PFK27, hits give low values 0.938 | S. cerevisiae deletion strains, locus YOR061W, strain CKA2, hits give low values 0.856 | S. cerevisiae deletion strains, locus YOR119C, strain RIO1, hits give low values 0.993 | S. cerevisiae deletion strains, locus YOR231W, strain MKK1, hits give low values 0.882 | S. cerevisiae deletion strains, locus YOR329C, strain SCD5, hits give low values 0.996 | S. cerevisiae deletion strains, locus YPL031C, strain PHO85, hits give low values 0.894 | S. cerevisiae deletion strains, locus YPL153C, strain RAD53, hits give low values 0.919 | S. cerevisiae deletion strains, locus YPL204W, strain HRR25, hits give low values 0.89 | S. cerevisiae deletion strains, locus YPL209C, strain IPL1, hits give low values 0.997 | S. cerevisiae deletion strains, locus YPR025C, strain CCL1, hits give low values 1 | S. cerevisiae deletion strains, locus YPR106W, strain ISR1, hits give low values 1.01 | S. cerevisiae deletion strains, locus YPR111W, strain DBF20, hits give low values 1 | S. cerevisiae deletion strains, strain NNK1, hits give low values 0.995 | S. cerevisiae deletion strains, strain TSCII, hits give low values 1

CC(C)(C)C(=O)NC(=S)Nc1cccc(C(F)(F)F)c1
active: [3] 0.925 | S. cerevisiae deletion strains, locus YDL134C, strain PPH21, hits give low values 0.804 | [2] 0.527 | [12] 0.401 | [14] 0.397 | [15] 0.474 | [16] 0.846 | [20] 0.676 | [22] 0.722 | [23] 0.238 | [24] 0.785 | [25] 0.755 | [26] 0.569
inactive: [4] 0.989 | [1] 0.984 | [5] 0.91 | [6] 0.944 | [7] 0.959 | S. cerevisiae deletion strains, locus YGR229C, strain SMI1, hits give low values 0.959 | [8] 0.99 | [9] 0.987 | [10] 0.957 | [11] 0.977 | [13] 0.966 | [17] 0.978 | [18] 0.953 | [19] 0.955 | [21] 0.984

COc1ccc(CCNC(=S)Nc2cccc(C(F)(F)F)c2)cc1OC
inactive: [3] 0.997 | [4] 0.995 | [1] 0.999 | [5] 0.957 | [6] 1.02 | [7] 0.971 | [2] 0.9 | [8] 1.03 | [9] 1.01 | [10] 0.968 | [11] 0.981 | [12] 0.837 | [13] 1.01 | [14] 0.962 | [15] 0.831 | [16] 0.968 | [17] 1 | [18] 0.981 | S. cerevisiae deletion strains, locus YNL128W, strain TEP1, hits give low values 0.987 | [19] 0.969 | [20] 1 | [21] 0.996 | [22] 1 | [23] 0.964 | [24] 1 | [25] 0.969 | [26] 0.895 | S. cerevisiae strains, strain wild type, hits give low values 0.982
